Only some compounds are listed: those with a hit (about 2.3% of all), similar ones and a draw of the others.
CHT inh – inhibits the human high affinity choline transporter. CHT-expressing cells, membrane potential dye, choline response; hits give low values. B-score at 10 µM. 310,000 tested, 0.86% active. AID 488975;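 active = B-score over 3 SD under the library average, and starting fluorescence ratio not unusually high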;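 also: choline stimulus applied at its EC90 after an EC20 pre-addition; B-score computed on integrated fluorescence ratio after choline addition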
ANO1 activ – mouse TMEM16A channel activation, primary screen; Q8BHY3; HEK293 TMEM16A/YFP-H148Q/I152L, iodide quench fluorescence; hits give low values; B-score at 10 µM; 340,000 tested, 0.3% active;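 active = fluorescence-ratio B-score plate-corrected deviation score at least 3 library SD below zero, with starting fluorescence score within 5 deviations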;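 also: channel opened by trigger with iodide after compound preincubation; score built on the fluorescence ratio of max minus min over baseline; more negative score means more quench and so TMEM16A activation or potentiation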
Target sequence (Q8BHY3 whole entry, looked up): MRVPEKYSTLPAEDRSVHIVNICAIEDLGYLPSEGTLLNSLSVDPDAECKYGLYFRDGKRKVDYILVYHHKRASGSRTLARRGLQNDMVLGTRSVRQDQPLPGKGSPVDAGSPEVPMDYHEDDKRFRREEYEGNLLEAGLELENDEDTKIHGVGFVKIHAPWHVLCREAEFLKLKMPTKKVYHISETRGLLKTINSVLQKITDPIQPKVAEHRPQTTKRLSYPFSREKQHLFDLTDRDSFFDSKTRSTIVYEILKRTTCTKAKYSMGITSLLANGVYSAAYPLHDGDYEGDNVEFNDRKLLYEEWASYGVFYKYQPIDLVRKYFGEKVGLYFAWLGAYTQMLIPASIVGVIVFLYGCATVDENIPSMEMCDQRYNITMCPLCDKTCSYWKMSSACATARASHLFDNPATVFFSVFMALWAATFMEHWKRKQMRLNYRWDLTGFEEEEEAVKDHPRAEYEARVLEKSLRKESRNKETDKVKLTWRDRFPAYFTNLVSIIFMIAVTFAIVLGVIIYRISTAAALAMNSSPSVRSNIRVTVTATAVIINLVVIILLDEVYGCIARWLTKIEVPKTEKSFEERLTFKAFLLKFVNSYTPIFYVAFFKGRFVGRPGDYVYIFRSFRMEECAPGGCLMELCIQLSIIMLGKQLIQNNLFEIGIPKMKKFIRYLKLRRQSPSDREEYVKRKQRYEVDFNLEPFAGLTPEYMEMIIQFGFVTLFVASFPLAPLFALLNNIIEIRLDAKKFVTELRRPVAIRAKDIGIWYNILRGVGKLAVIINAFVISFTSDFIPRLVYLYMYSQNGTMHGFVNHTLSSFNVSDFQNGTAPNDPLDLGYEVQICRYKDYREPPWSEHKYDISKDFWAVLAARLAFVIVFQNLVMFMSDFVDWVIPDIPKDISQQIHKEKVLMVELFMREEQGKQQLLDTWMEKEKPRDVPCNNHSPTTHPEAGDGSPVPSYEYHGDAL
ANO1 block – blocks the mouse calcium-activated chloride channel TMEM16A. Q8BHY3. HEK293 TMEM16A/YFP iodide influx fluorescence, ionomycin. normalized B-score (activity score, 25-100; higher = stronger inhibition) at 10 µM. 310,000 tested, 1.2% active;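 active = ratio plate-corrected score three or more library SD toward inhibition, starting fluorescence score within five deviations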;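 also: score derived from kinetic fluorescence span divided by baseline fluorescence per well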
CHT allo act – human CHT allosteric activation; Q9GZV3; CHT-expressing cells, membrane potential dye, choline EC20; hits give high values; LV-AA mutant CHT in HEK293 cells; B-score at 10 µM; 310,000 tested, 0.49% active;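 active = initial fluorescence not abnormally high and integrated response B-score, plate-corrected, over 3 SD above library mean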
TMEM16A reconf – TMEM16A (mouse) chloride channel inhibition, re-confirmation; shares compounds with ANO1 block; HEK293 TMEM16A/YFP-H148Q, iodide quench fluorescence; ionomycin added to raise cell calcium; inhibition, % at 10 µM; 2,300 tested, 39% active; AID 652189;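 active = mean duplicate percent inhibition, scaled so buffer wells are 0 and the reference blocker 100, over three buffer SD above buffer mean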
TMEM16A Ca cntr – calcium mobilization counter-screen hit for TMEM16A inhibitor series | shares compounds with ANO1 block | AID 652231 | calcium response (% of ionomycin), % at 10 µM | TMEM16A/YFP HEK293, Fluo4 calcium mobilization | 2,300 tested, 2% active;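 active = duplicate-averaged calcium signal over 20% of the ionomycin maximum, relative to buffer baseline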;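 also: each well's signal is peak minus trough fluorescence divided by its pre-addition baseline; 0% = buffer wells and 100% = ionomycin wells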
Parental YFP cnt – counter-screen for TMEM16A inhibitors: effect in parental YFP-HEK293 cells; iodide YFP quench, ionomycin; YFP ratio F(max-min)/F0 at 10 µM; 2,300 tested, under 10 active; shares compounds with ANO1 block;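 active = yellow fluorescent protein signal ratio exceeding the buffer control mean by over 5 SD of those controls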;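 also: ratio is mean of duplicate wells from kinetic YFP trace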
ClC-1 rat inh – rat ClC-1 inhibition, TMEM16A specificity screen | shares compounds with ANO1 block | CHO ClC-1-YFP, iodide influx fluorescence quench; iodide control reads 0, buffer control 100 | ratio percent, % at 10 µM | 2,300 tested, under 10 active | AID 652236;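 active = duplicate-mean ratio percent above the mean of iodide-only control wells, which defines zero, plus 5 of their SD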;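 also: higher percent means stronger block of ClC-1 iodide influx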
Numbers without * were called inactive; i = inactive; . = no result given.

SMILES | CHT inh | ANO1 activ | ANO1 block | CHT allo act | TMEM16A reconf | TMEM16A Ca cntr | Parental YFP cnt | ClC-1 rat inh
O=C(O)c1ccc(N=Nc2c(O)[nH]c3ccc(Br)cc23)cc1 | i | i | i | i | 17%* | i | -0.77 | -8
Cn1cc(CNC(=O)c2cc(COc3ccc4c(c3)CCCC4)on2)cn1 | i | i | 25* | i | i | i | -1.1 | -8
CCC(C)(C)C1CCc2[nH]nc(C(=O)O)c2C1 (stereo unspecified) | i | i | i | i | . | . | . | .
CCC1c2ccc(C)n2CCN1C(=O)Nc1cc(Cl)ccc1OC (stereo unspecified) | i | i | i | i | 16%* | i | -0.98 | -10
C/C(=N\NC(=O)c1cccc(Cl)c1)C1C(=O)c2ccccc2C1=O | i | i | 100* | i | i | i | -1.1 | -14
CCN(CC)S(=O)(=O)c1ccc(C)c(NC(=O)CSc2nc3ccc(C)cc3[nH]2)c1 | i | i | i | i | . | . | . | .
O=C(CCc1ccc(O)cc1)c1c(O)cc(O)cc1O | i | i | 25* | i | 18%* | i | -1 | -17
CCOc1ccccc1C(=O)Nc1cc(C)ccc1NC(=O)c1ccco1 | i | i | i | i | . | . | . | .
OCC[C@@H]1C[C@H](O)[C@@H](O)[C@]2(CCc3ccccc3O2)O1 | i | i | 25* | i | i | i | -1.1 | -3
CN1/C(=C\C(=O)CN2C(=O)NC3(CCCCCC3)C2=O)C(C)(C)c2ccccc21 | i | i | i | i | i | i | -0.66 | 8
Cc1ccc(CNn2cnnc2SCc2ccc(F)cc2)cc1 | i | i | 100* | i | i | i | -1.3 | 4
COc1ccc(NC(=O)CCN2C(=O)C3C4CCC(C4)C3C2=O)cc1 (stereo unspecified) | i | i | i | i | . | . | . | .
CN(C)CC1(C)Cc2ccsc2C1O (stereo unspecified) | . | i | . | . | . | . | . | .
CCCn1c2ccccc2c2nnc(SCC(=O)Nc3ncccn3)nc21 | i | i | 100* | i | i | i | -1.2 | -6
O=c1[nH]cnc(O)c1C(c1cccc([N+](=O)[O-])c1)c1c(O)nc[nH]c1=O | i | i | i | i | . | . | . | .
CC(C)CCN1CCN(Cc2cc(F)ccc2-n2cccn2)CC1CCO (stereo unspecified) | i | i | i | i | . | . | . | .
O=C(O)COc1cccc(NC(=O)c2ccccc2)c1 | i | i | i | i | . | . | . | .
CCCCSc1oc(-c2ccco2)nc1S(=O)(=O)c1ccccc1 | i | i | 25* | i | i | i | -0.74 | -9
COc1ccc(CN(C)C(=O)c2ccc(COc3ccccc3)cc2)c(OC)c1 | i | i | 25* | i | i | i | -1.1 | -5
O=C(c1cc(S(=O)(=O)N2CCOCC2)ccc1Cl)N1CCCCC1CO (stereo unspecified) | . | i | . | . | . | . | . | .
O=C(/C=C/c1ccncc1)c1ccc(NC(=O)c2ccccc2F)cc1 | i | i | i | i | . | . | . | .
O=C1CCCC(=O)C1C(=O)C1CCN(S(=O)(=O)c2ccccc2)CC1 | i | i | i | i | . | . | . | .
CCCCOC(=O)c1ccc(NC(=O)C(=O)NCc2cccnc2)cc1 | i | i | 25* | i | i | i | -1.2 | -7
Cc1sc2nc(SCC(=O)N(C)Cc3ccccc3)n(-c3ccccc3)c(=O)c2c1C | i | i | i | i | . | . | . | .
Cn1nc(CC(=O)Nc2ccc3c(c2)OCCO3)c2ccccc2c1=O | i | i | 25* | i | i | i | -1 | -12
SMILES | CHT inh | ANO1 activ | ANO1 block | CHT allo act | TMEM16A reconf | TMEM16A Ca cntr | Parental YFP cnt | ClC-1 rat inh
COC(=O)COc1ccc(S(=O)(=O)Nc2ccc3c(c2)OCCO3)cc1Cl | i | i | 25* | i | 46%* | i | -0.81 | -16
COc1ccc(CN2CC(C(=O)NCc3ccccn3)CC2=O)cc1 (stereo unspecified) | i | i | 100* | i | i | i | -1.1 | -20
CC1CCN(c2ncnc3c2cnn3Cc2ccc(Cl)cc2)CC1 | i | i | i | i | i | i | -0.96 | -10
O=C(NC1CCCN(Cc2ccc(Cl)cc2)C1)c1c(F)ccc(F)c1F (stereo unspecified) | i | i | i | i | . | . | . | .
Cc1ccc(NC(=O)CNc2cccc(S(=O)(=O)N3CCCCC3)c2)cc1F | i | i | 25* | i | i | i | -0.88 | -8
CCOC(=O)CSc1nnc(NC(=O)c2cc([N+](=O)[O-])cc([N+](=O)[O-])c2)s1 | i | i | 25* | i | i | i | -0.89 | -11
O=C(COC(=O)[C@@H]1CC(O)CN1S(=O)(=O)c1ccccc1[N+](=O)[O-])Nc1ccc2ccccc2c1 (stereo partly specified) | i | i | i | i | . | . | . | .
COc1ccc(/C=C2\SC(=S)N(NS(=O)(=O)c3ccc(C)cc3)C2=O)c(OC)c1 | i | i | 25* | i | 23%* | i | -0.99 | -14
COc1ccc(OC)c2c(C)cc(N3CCCCCC3)nc12 | i | i | i | i | . | . | . | .
Cc1cc(OCC(=O)Nc2ccncc2)ccc1Br | i | i | 100* | i | i | i | -1.1 | -12
Cn1c(SCC(=O)N2CCN(c3ccccc3)CC2)nnc1-c1c[nH]c2ccccc12 | i | i | 100* | i | 21%* | i | -0.87 | -8
COc1ccc(S(=O)(=O)NNC(=O)c2ccc(-n3c(C)ccc3C)cc2)cc1 | i | i | i | i | . | . | . | .
Cc1cccc(OCCCSc2nc3ccc(C)cc3[nH]2)c1 | i | i | 100* | i | 33%* | i | -1 | -14
CCOC(=O)c1ccc(NC(=O)CCc2nc(-c3ccccc3Cl)no2)cc1 | i | i | 100* | i | 38%* | i | -1.1 | -28
COc1ccc(N=Cc2c(O)ccc3ccccc23)cc1 | i | i | i | i | i | i | -0.51 | 4
COc1ccc(C(=O)Nc2ccccc2-c2nnn(CC(=O)N3CCOCC3)n2)cc1 | i | i | i | i | . | . | . | .

From PubChem
